About 7,900 targets were measured; listed, in parts, are those with a hit and a random draw of the rest. About 0.6% of all pairs of compound and target were hits.
How the values were obtained:
Assay in all cases: log2 fold change, soluble protein after heating vs DMSO (PISA); higher = thermal stabilisation; K562 cells, 10 uM, 30 min; active = over 0.2 and 3.5 SD of the protein, either way, in both replicates (recomputed)
[1] = compound: CC1=C(C=C(C=C1)NC(=O)C2=CC(=CC=C2)C(C)(C)C#N)NC3=CC4=C(C=C3)N=CN(C4=O)C
Summary of the method: (§1)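 Aliquots of K562 cells (2×10^6 cells/mL) treated with 10 μM compound for 30 min were heated for 3 min over 48°C-58°C. After pooling and extraction in PBS with 0.5% NP-40 at 4°C, soluble protein from a 21,000xg, 90 min spin was quantified by TMTpro 16plex LC-MS/MS with channel sums equalised. Thermal stability is expressed against control samples, from duplicates, as a log2 fold change.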

[2] = compound: CC1=C(C=C(C=C1)NC(=O)C2=CC(=CC=C2)N(C)C)NC(=O)C3=CC=C(C=C3)O
Summary of the method: as §1

[3] = compound: CC1=CC=C(C=C1)SC2=C3C=C(SC3=CN=C2)C(=O)N
Summary of the method: as §1

[4] = compound: CC1=NC(=CC=C1)C2=C(N=C(N2)C(C)(C)C)C3=CC4=NC=CN=C4C=C3
Summary of the method: as §1

Nexturastat A = compound: CCCCN(Cc1ccc(C(=O)NO)cc1)C(=O)Nc1ccccc1 [Nexturastat A]
Summary of the method: as §1

vemurafenib = compound: CCCS(=O)(=O)Nc1ccc(F)c(C(=O)c2c[nH]c3ncc(-c4ccc(Cl)cc4)cc23)c1F [vemurafenib]
Summary of the method: as §1

[5] = compound: CCCS(=O)(=O)Nc1ccc(F)c(C(=O)c2c[nH]c3ncc(Cl)cc23)c1F
Summary of the method: as §1

[6] = compound: CCCc1cc(C)[nH]c(=O)c1CNC(=O)c1cc(-c2ccnc(N3CCN(C)CC3)c2)cc2c1cnn2C(C)C
Summary of the method: as §1

givinostat = compound: CCN(CC)Cc1ccc2cc(COC(=O)Nc3ccc(C(=O)NO)cc3)ccc2c1 [givinostat]
Summary of the method: as §1

barasertib = compound: CCN(CCCOc1ccc2c(Nc3cc(CC(=O)Nc4cccc(F)c4)[nH]n3)ncnc2c1)CCOP(=O)(O)O [barasertib]
Summary of the method: as §1

[7] = compound: CC[C@@H]1C(=O)N(C)c2cnc(Nc3ccc(C(=O)NC4CCN(C)CC4)cc3OC)nc2N1C1CCCC1
Summary of the method: as §1

volasertib = compound: CC[C@@H]1C(=O)N(C)c2cnc(Nc3ccc(C(=O)N[C@H]4CC[C@H](N5CCN(CC6CC6)CC5)CC4)cc3OC)nc2N1C(C)C [volasertib]
Summary of the method: as §1

epoxomicin = compound: CC[C@H](C)[C@@H](C(=O)N[C@@H]([C@@H](C)O)C(=O)N[C@@H](CC(C)C)C(=O)[C@]1(CO1)C)NC(=O)[C@H]([C@@H](C)CC)N(C)C(=O)C [epoxomicin]
Summary of the method: as §1

[8] = compound: CCn1c(C(=O)N(C2CC2)C2CC2)cc2c3c(ncn3C)c(Nc3cc(C)n(C)n3)nc21
Summary of the method: as §1

[9] = compound: CCn1cc(-c2ccnc3[nH]c(-c4cccc(CN(C)C)c4)cc23)c(-c2ccc(NC(=O)N(C)C)cc2)n1
Summary of the method: as §1

[10] = compound: CN(C)CC(=O)Nc1ccc2[nH]c(=O)c3ccccc3c2c1
Summary of the method: as §1

rosiglitazone = compound: CN(CCOC1=CC=C(C=C1)C[C@H]2C(=O)NC(=O)S2)C3=CC=CC=N3 (racemic) [rosiglitazone]
Summary of the method: as §1

[11] = compound: CN1C2=C(C3=C1C(=O)N(N=C3)CC4=CC(=CC=C4)N)SC(=C2)S(=O)C
Summary of the method: as §1

[12] = compound: CN1CCC(CNc2ccc3ncc(-c4cccc(OC(F)(F)F)c4)n3n2)CC1
Summary of the method: as §1

[13] = compound: CC[C@H](C)N1C=C(C2=C(C=C(C=C21)C3=CN=C(C=C3)N4CCNCC4)C(=O)NCC5=C(C=C(NC5=O)C)C)C
Summary of the method: as §1

Measured: log2 fold change

UTP3 (UniProt Q9NQZ2)
Sequence of UniProt Q9NQZ2 (Q9NQZ2 whole entry, looked up): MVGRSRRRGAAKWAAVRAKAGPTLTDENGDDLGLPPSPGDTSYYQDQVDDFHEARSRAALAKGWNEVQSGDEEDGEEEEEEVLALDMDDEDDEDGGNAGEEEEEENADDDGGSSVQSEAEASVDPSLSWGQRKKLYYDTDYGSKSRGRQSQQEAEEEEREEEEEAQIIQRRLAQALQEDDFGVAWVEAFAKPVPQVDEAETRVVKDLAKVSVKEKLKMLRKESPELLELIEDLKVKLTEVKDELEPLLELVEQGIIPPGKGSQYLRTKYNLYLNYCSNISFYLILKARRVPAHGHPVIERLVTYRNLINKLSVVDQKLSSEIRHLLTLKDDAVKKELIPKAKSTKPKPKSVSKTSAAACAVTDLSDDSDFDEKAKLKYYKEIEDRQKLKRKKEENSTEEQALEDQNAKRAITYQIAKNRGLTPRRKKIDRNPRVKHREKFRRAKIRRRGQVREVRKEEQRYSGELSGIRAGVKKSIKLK
inactive: [1] -0.016 | [2] 0.008 | [3] -0.094 | [4] -0.048 | Nexturastat A 0.308 | vemurafenib 0.004 | [5] 0.022 | [6] 0.101 | givinostat 0.075 | barasertib -0.08 | [7] 0.067 | volasertib -0.012 | epoxomicin -0.376 | [8] -0.007 | [9] 0.236 | [10] -0.052 | rosiglitazone -0.41 | [11] 0.165 | [12] 0.092

TRABD (UniProt Q9H4I3)
Sequence of UniProt Q9H4I3 (Q9H4I3 whole entry, looked up): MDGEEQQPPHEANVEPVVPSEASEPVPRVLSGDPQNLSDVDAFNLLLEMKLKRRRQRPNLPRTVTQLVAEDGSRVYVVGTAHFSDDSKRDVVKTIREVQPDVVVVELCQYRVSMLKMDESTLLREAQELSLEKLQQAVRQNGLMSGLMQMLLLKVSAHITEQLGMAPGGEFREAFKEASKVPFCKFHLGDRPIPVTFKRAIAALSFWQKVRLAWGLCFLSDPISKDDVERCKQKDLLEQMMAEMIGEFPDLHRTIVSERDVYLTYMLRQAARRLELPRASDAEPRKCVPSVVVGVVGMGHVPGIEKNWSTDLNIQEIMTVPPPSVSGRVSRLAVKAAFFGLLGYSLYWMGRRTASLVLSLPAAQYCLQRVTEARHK
inactive: [1] 0.014 | [2] -0.017 | [3] -0.005 | [4] -0.133 | Nexturastat A -0.03 | vemurafenib 0.125 | [5] -0.06 | [6] 0.147 | givinostat -0.041 | barasertib 0.031 | [7] 0.245 | volasertib 0.215 | [13] 0 | epoxomicin -0.004 | [8] 0.128 | [9] -0.108 | [10] 0.029 | rosiglitazone 0.001 | [12] 0.228

UNC119B (UniProt A6NIH7)
Sequence of UniProt A6NIH7 (A6NIH7 whole entry, looked up): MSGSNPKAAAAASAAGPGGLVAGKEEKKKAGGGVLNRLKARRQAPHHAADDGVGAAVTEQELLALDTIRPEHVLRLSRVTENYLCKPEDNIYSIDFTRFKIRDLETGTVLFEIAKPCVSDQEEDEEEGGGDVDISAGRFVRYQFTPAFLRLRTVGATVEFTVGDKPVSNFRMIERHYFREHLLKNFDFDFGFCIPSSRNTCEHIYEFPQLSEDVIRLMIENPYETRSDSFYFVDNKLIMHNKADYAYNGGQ
inactive: [1] 0.293 | [2] -0.057 | [3] 0.241 | [4] -0.017 | vemurafenib 0.023 | [5] -0.047 | [6] -0.108 | givinostat 0.12 | barasertib -0.029 | [7] -0.168 | volasertib 0.066 | [13] -0.224 | [8] -0.134 | [9] -0.104 | [10] -0.023 | rosiglitazone 0.001 | [11] 0.004 | [12] 0.047

TTC33 (UniProt Q6PID6)
Sequence of UniProt Q6PID6 (Q6PID6 whole entry, looked up): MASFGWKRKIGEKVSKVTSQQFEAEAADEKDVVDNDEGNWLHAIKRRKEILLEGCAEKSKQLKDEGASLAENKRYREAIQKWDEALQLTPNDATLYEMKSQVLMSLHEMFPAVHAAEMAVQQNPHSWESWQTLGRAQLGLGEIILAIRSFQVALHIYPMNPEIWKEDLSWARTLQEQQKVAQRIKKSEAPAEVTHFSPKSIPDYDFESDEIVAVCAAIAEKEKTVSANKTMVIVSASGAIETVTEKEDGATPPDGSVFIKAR
inactive: [1] -0.046 | [2] -0.025 | [3] -0.059 | [4] -0.189 | Nexturastat A 0.026 | vemurafenib -0.07 | [5] -0.002 | [6] -0.471 | givinostat -0.062 | barasertib 0.079 | [7] 0.038 | volasertib -0.027 | epoxomicin 0.049 | [8] 0.012 | [10] -0.075 | rosiglitazone 0.035 | [11] -0.048 | [12] 0.138
active: [9] -0.449

UBAP1 isoform 4 (UniProt Q9NZ09)
inactive: [1] 0.082 | [2] -0.002 | [3] 0.135 | [4] -0.015 | Nexturastat A -0.049 | vemurafenib 0.005 | [5] 0.159 | [6] 0.018 | givinostat 0.13 | barasertib 0.033 | [7] -0.012 | [13] 0 | epoxomicin 0.092 | [8] -0.037 | [9] 0.006 | [10] -0.034 | rosiglitazone 0.022 | [11] 0.023 | [12] -0.089
active: volasertib -0.545

UFM1 (UniProt P61960)
inactive: [1] 0.031 | [2] -0.046 | [3] 0.06 | [4] 0.183 | Nexturastat A -0.04 | vemurafenib 0.07 | [5] 0.041 | [6] -0.083 | givinostat 0.087 | barasertib -0.014 | [7] 0.025 | volasertib -0.13 | [13] -0.092 | epoxomicin 0.023 | [8] -0.026 | [10] 0.043 | rosiglitazone 0.029 | [11] -0.062

TRIM44 (UniProt Q96DX7)
inactive: [1] 0.059 | [2] -0.055 | [3] 0.06 | [4] 0.015 | vemurafenib -0.005 | [5] 0.042 | [6] 0 | givinostat -0.026 | barasertib -0.035 | [7] 0.003 | volasertib -0.028 | [13] -0.024 | [8] 0.014 | [9] 0.005 | [10] -0.004 | rosiglitazone 0.035 | [11] -0.069 | [12] 0.041

ULBP1 (UniProt Q9BZM6)
Sequence of UniProt Q9BZM6 (Q9BZM6 whole entry, looked up): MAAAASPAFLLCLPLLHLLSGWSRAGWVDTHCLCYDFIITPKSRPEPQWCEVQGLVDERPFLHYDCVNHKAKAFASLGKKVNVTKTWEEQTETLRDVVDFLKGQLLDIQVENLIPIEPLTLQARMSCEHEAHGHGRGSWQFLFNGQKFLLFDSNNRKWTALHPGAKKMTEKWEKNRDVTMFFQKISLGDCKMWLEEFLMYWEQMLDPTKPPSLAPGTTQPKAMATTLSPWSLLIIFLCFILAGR
inactive: [1] -0.088 | [2] 0.023 | [3] -0.014 | vemurafenib 0.051 | [5] 0.053 | [6] 0 | givinostat 0.028 | volasertib -0.178 | epoxomicin 0.152 | [8] -0.013 | [10] -0.019 | [11] 0.007
active: Nexturastat A 0.428

TRPT1 isoform 4 (UniProt Q86TN4)
Sequence of UniProt Q86TN4 (Q86TN4 whole entry, looked up): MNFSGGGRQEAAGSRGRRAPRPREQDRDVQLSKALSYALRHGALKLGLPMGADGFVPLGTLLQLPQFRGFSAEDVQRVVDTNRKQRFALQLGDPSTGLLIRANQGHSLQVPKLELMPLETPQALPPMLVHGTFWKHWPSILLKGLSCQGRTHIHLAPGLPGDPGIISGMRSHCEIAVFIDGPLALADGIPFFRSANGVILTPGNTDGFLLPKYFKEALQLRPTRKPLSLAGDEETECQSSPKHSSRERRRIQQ
inactive: [2] 0.136 | [4] -0.008 | [6] 0.029 | givinostat 0.179 | [7] 0.084 | [8] 0.071
active: [1] -1.08

WDR46, A0A0G2JJL1
inactive: [1] -0.161 | [3] -0.229 | [4] -0.254 | Nexturastat A 0.194 | vemurafenib -0.09 | [5] 0.078 | [6] 0.19 | givinostat 0.15 | barasertib -0.248 | [7] 0.388 | volasertib 0.37 | [13] -0.068 | epoxomicin -0.451 | [8] -0.108 | [10] -0.183 | rosiglitazone -0.177 | [11] 0.215

TMEM219 (UniProt Q86XT9)
inactive: [1] 0.021 | [3] 0.02 | Nexturastat A 0.311 | vemurafenib 0.172 | [5] -0.107 | givinostat -0.029 | barasertib -0.187 | volasertib -0.111 | [13] 0.033 | epoxomicin 0.035 | [8] 0.002 | [9] 0.037 | [10] 0.094 | rosiglitazone 0.078 | [11] -0.085 | [12] -0.029

WARS1 (UniProt G3V277)
active: vemurafenib -0.587
inactive: [1] 0.02 | [4] -0.043 | [6] -0.338 | givinostat 0.141 | barasertib 0.073 | [13] -0.041 | [8] -0.084 | [9] 0.098 | [10] -0.163 | rosiglitazone 0.078 | [12] -0.12

UBE2J2 isoform 3 (UniProt Q8N2K1)
Sequence of UniProt Q8N2K1 (Q8N2K1 whole entry, looked up): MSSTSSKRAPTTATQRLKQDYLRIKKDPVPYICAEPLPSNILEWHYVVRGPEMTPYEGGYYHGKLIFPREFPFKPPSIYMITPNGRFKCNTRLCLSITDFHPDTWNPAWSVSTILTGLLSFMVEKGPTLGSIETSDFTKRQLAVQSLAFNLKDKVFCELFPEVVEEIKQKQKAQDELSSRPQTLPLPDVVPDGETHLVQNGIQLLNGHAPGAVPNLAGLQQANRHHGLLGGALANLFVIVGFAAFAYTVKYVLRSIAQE
inactive: [1] -0.085 | [3] 0.024 | Nexturastat A 0.028 | vemurafenib 0.214 | [5] -0.027 | givinostat 0.009 | barasertib 0.006 | [7] -0.07 | volasertib -0.157 | epoxomicin 0.254 | [8] 0.047 | [9] -0.418 | [10] 0.04 | rosiglitazone 0.068 | [11] -0.055 | [12] 0.122

WDR4 isoform 3 (UniProt P57081)
Sequence of UniProt P57081 (P57081 whole entry, looked up): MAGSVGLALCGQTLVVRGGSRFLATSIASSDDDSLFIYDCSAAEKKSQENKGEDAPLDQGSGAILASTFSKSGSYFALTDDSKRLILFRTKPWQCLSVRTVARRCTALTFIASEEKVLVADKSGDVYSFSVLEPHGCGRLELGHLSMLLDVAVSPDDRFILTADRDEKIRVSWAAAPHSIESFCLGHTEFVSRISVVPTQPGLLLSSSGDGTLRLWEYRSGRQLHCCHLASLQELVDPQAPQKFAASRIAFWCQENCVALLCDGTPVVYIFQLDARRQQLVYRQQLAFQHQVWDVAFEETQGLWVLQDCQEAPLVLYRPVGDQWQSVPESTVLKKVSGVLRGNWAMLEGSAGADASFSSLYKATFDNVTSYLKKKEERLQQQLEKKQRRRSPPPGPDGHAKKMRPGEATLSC
inactive: [1] -0.041 | Nexturastat A -0.031 | barasertib 0.08 | epoxomicin 0.017 | [9] -0.044 | rosiglitazone 0.142 | [12] -0.036

TMEM184C (UniProt Q9NVA4)
Sequence of UniProt Q9NVA4 (Q9NVA4 whole entry, looked up): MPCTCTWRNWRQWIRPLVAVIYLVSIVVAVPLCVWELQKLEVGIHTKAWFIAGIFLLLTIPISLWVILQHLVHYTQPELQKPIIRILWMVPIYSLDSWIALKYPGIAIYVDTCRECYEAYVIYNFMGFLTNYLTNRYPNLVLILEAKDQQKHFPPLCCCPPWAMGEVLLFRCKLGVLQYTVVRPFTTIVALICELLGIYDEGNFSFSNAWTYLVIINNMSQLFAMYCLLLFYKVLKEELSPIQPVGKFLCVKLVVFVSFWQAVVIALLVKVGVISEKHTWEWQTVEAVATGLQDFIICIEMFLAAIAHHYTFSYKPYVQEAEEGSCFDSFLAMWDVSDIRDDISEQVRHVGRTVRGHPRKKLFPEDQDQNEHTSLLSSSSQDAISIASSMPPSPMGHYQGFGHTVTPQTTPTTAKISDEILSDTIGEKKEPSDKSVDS
active: [12] -0.492
inactive: [1] -0.07 | [2] 0.028 | [4] 0.028 | Nexturastat A -0.02 | vemurafenib 0.024 | [6] -0.028 | barasertib 0.055 | [7] -0.03 | [13] 0.033 | epoxomicin 0.087 | [9] 0.08 | [10] -0.013 | rosiglitazone 0.088 | [11] -0.237

U2AF1L5 (UniProt P0DN76)
inactive: [4] -0.036 | vemurafenib 0.019 | [6] 0.06 | givinostat 0.563 | barasertib -0.127 | [7] -0.289 | [13] 0.045 | [8] -0.303 | [10] 0.138 | rosiglitazone 0.04 | [11] 0.112

USP48 (UniProt Q86UV5)
Sequence of UniProt Q86UV5 (Q86UV5 whole entry, looked up): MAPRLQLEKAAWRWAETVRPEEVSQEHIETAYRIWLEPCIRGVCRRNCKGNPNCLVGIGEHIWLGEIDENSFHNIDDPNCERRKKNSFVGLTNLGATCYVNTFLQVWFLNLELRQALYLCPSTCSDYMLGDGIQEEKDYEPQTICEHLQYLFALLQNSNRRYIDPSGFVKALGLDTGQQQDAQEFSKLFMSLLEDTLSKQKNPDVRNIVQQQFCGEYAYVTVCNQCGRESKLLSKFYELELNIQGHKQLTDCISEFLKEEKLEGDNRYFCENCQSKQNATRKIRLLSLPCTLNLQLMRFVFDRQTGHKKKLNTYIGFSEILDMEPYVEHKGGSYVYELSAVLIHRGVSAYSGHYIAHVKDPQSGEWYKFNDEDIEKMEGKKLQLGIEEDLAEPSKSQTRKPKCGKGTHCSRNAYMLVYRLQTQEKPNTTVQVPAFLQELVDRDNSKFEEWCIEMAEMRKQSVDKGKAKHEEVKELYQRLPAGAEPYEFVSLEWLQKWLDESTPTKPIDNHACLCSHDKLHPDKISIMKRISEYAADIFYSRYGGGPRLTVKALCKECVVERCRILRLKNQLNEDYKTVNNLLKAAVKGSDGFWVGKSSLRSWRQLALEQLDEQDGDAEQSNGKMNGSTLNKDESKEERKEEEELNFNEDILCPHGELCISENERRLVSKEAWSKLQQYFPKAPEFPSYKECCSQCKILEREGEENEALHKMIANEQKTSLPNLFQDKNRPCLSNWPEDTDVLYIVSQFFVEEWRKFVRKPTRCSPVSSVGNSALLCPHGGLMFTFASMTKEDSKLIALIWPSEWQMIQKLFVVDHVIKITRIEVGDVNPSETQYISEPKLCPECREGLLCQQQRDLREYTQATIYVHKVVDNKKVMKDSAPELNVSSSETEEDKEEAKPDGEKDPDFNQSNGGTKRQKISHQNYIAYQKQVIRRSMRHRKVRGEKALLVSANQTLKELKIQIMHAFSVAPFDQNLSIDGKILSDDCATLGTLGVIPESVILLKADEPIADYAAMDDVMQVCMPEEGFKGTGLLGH
inactive: [1] -0.096 | [6] -0.232 | givinostat 0.237 | barasertib 0.252 | [7] -0.159 | [13] 0.059 | [8] -0.045 | rosiglitazone 0.101

TMEM8A (UniProt Q9HCN3)
Sequence of UniProt Q9HCN3 (Q9HCN3 whole entry, looked up): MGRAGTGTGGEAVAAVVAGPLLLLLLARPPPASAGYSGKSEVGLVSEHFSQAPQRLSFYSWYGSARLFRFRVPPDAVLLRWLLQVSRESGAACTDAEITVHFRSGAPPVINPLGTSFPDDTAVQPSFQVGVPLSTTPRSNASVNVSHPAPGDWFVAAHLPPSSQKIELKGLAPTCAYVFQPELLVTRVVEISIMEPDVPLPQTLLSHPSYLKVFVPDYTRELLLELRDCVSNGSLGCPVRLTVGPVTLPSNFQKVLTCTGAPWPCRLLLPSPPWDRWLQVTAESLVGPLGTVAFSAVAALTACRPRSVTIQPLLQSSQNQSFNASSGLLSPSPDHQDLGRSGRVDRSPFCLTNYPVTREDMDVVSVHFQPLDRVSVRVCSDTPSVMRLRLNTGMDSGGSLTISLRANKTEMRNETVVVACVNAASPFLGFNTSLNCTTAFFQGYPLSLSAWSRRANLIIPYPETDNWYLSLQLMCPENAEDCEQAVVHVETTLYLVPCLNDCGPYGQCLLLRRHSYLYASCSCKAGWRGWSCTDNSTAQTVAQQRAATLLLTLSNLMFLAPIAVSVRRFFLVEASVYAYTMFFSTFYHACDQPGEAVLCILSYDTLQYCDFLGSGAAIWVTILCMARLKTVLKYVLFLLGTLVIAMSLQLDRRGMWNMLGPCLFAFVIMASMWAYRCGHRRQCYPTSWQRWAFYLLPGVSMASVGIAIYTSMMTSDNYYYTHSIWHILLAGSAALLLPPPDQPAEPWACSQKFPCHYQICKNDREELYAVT
inactive: [1] 0.101 | [2] 0.017 | [3] -0.047 | vemurafenib -0.003 | [5] -0.073 | [6] -0.077 | givinostat 0.014 | barasertib -0.189 | [7] -0.11 | volasertib 0.008 | [13] -0.108 | [8] 0.068 | [9] -0.037 | [10] -0.031 | rosiglitazone 0.009 | [11] 0.082 | [12] -0.104

UBE2D1 (UniProt P51668)
Sequence of UniProt P51668 (P51668 whole entry, looked up): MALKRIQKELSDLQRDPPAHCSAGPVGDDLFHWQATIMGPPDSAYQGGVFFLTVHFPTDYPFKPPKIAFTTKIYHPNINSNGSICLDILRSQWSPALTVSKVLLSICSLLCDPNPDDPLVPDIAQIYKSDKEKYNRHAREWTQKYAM
inactive: [1] -0.08 | [2] 0.029 | [3] 0.021 | vemurafenib 0.156 | [5] 0.097 | [6] -0.004 | givinostat -0.035 | barasertib 0.047 | [7] -0.123 | [13] -0.024 | [8] 0.037 | [9] -0.045 | [10] 0.017 | rosiglitazone 0.099 | [11] -0.109 | [12] -0.095
active: volasertib -0.333

TOM1L2 (UniProt Q6ZVM7)
inactive: [1] -0.038 | [4] -0.132 | Nexturastat A -0.046 | vemurafenib -0.008 | givinostat 0.025 | [13] -0.025 | epoxomicin -0.035 | [8] 0.09 | [10] 0.127 | [11] -0.071

WARS1 (UniProt G3V227)
inactive: Nexturastat A 0.459 | vemurafenib -0.455 | barasertib 0.004 | epoxomicin -0.28 | [10] -0.045 | rosiglitazone 0.309 | [11] 0.207

UBAP2L (UniProt F8W726)
inactive: [3] -0.093 | [5] 0.004 | [6] 0.014 | givinostat -0.067 | barasertib -0.058 | [7] 0.077 | volasertib -0.002 | [13] -0.094 | [8] 0.008 | [9] 0.025 | rosiglitazone 0.123 | [12] -0.027
